Publication PMC7862700, “An all-to-all approach to the identification of sequence-specific readers for epigenetic DNA modifications on cytosine”

How the values were obtained:
Experiment in all cases: DAPPL (digital affinity profiling via proximity ligation, sequencing); 10 mM Tris-HCl pH 7.5, 50 mM NaCl, 1 mM DTT, 4% glycerol, room temperature, 30 min; GST-TFs on glutathione beads, 16-mer random dsDNA library, 0.1% formaldehyde crosslink after washing; high values mean tight binding
FEV = molecular target: T1, FEV (Homo sapiens, UniProt Q99581 1-238); details: protein: recombinant; tags: N-terminal GST; dsDNA, one strand shown
T1 sequence: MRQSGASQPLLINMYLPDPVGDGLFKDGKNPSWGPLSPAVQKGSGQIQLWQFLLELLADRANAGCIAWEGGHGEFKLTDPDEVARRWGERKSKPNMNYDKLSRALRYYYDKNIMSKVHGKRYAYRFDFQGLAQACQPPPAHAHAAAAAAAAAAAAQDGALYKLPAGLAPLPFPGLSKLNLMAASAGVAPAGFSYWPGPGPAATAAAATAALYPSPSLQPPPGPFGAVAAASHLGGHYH
How it was run: (§1)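 Binding signal is given per hexamer as its read frequency for a factor divided by its frequency in the tag-only sample. GST-fused human transcription factors were expressed in yeast, captured on glutathione beads, barcoded with DNA and pooled with that sample, then incubated with 200 nmole of a 16-mer random double-stranded DNA library in Tris/NaCl/DTT/glycerol buffer for 30 min at room temperature. The pools were then washed, crosslinked, proximity-ligated, amplified by PCR and sequenced on an Illumina NextSeq500.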

ETV5 = ETV5 (Homo sapiens, UniProt P41161 1-510); details: protein: recombinant; tags: N-terminal GST; dsDNA, one strand shown
How it was run: as §1

HSF1 = HSF1 (Homo sapiens, UniProt Q00613 1-529); details: protein: recombinant; tags: N-terminal GST; chain copies: 3; dsDNA, one strand shown
How it was run: as §1

SPIC = molecular target: T2, SPIC (Homo sapiens, UniProt Q8N5J4 1-248); details: protein: recombinant; tags: N-terminal GST; dsDNA, one strand shown
T2 sequence: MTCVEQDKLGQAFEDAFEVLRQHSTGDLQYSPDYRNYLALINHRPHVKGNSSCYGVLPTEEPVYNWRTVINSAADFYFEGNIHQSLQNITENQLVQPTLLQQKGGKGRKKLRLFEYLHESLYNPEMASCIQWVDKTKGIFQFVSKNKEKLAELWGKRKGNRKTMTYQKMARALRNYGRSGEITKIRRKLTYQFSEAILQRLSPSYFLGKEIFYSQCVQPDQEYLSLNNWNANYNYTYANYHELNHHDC
How it was run: as §1

ELF4 = ELF4 (Homo sapiens, UniProt Q99607 1-663); details: protein: recombinant; tags: N-terminal GST; dsDNA, one strand shown
How it was run: as §1

ELK4 = molecular target: T3, ELK4 (Homo sapiens, UniProt P28324-2 1-405); details: protein: recombinant; tags: N-terminal GST; dsDNA, one strand shown
T3 sequence: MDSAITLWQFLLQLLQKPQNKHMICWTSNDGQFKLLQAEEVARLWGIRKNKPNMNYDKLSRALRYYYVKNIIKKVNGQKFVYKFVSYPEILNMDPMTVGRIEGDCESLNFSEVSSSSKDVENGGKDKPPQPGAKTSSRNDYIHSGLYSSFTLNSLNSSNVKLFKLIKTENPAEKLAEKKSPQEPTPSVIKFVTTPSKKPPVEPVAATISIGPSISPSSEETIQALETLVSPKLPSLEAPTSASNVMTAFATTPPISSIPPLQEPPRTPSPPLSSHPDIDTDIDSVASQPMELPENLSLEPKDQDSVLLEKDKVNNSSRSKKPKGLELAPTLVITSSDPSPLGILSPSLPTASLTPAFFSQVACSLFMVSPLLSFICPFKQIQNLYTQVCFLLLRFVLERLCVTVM
How it was run: as §1

ETV2 = molecular target: T4, ETV2 (Homo sapiens, UniProt O00321 1-342); details: protein: recombinant; tags: N-terminal GST; dsDNA, one strand shown
T4 sequence: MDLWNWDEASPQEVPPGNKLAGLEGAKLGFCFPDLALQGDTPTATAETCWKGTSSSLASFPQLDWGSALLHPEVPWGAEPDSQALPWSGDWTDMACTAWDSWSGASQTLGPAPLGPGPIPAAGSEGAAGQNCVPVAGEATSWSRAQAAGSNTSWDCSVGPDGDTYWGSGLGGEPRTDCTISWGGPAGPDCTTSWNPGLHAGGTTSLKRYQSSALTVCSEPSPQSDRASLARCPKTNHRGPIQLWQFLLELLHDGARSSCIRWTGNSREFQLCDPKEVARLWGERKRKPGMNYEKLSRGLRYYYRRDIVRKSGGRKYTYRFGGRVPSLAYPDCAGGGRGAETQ
How it was run: as §1

ELF3 = molecular target: T5, ELF3 (Homo sapiens, UniProt P78545 1-371); details: protein: recombinant; tags: N-terminal GST; dsDNA, one strand shown
T5 sequence: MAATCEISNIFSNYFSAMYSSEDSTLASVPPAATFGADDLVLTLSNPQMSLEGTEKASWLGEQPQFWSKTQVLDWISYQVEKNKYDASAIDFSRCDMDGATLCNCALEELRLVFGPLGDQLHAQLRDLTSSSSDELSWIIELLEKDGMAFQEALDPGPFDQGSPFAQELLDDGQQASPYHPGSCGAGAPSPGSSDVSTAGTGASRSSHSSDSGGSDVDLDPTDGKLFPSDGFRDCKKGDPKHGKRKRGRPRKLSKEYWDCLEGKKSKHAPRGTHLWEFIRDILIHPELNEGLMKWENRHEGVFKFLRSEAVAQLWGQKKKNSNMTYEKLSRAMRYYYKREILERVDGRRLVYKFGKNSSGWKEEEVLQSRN
How it was run: as §1

CRX = CRX (Homo sapiens, UniProt O43186 1-299); details: protein: recombinant; tags: N-terminal GST; dsDNA, one strand shown
How it was run: as §1

Chain of CRX (O43186 whole entry): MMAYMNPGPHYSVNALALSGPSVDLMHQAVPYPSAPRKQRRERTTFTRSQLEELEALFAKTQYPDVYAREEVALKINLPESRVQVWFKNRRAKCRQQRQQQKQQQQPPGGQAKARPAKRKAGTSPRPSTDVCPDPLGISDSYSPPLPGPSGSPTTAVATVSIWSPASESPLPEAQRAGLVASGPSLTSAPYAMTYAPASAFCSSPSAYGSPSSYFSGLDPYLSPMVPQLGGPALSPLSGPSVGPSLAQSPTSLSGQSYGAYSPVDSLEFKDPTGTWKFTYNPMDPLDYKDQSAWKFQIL
Chain of ELF4 (Q99607 whole entry): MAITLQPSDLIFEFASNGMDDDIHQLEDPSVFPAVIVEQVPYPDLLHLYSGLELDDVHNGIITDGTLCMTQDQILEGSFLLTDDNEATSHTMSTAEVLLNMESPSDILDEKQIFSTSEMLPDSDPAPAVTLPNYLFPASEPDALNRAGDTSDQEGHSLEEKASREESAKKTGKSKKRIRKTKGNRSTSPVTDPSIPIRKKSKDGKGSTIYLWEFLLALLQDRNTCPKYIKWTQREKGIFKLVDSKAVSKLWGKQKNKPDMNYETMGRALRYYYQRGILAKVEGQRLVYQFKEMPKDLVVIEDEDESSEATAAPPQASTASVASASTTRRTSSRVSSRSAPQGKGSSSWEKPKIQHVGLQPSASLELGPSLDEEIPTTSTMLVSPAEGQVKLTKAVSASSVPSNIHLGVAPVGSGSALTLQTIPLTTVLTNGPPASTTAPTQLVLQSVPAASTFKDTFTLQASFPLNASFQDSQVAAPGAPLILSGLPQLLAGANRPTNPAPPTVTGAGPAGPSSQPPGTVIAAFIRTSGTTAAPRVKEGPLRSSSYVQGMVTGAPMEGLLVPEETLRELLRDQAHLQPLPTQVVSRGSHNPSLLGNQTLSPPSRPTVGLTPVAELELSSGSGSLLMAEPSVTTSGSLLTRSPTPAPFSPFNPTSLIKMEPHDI
Chain of ETV5 (P41161 whole entry): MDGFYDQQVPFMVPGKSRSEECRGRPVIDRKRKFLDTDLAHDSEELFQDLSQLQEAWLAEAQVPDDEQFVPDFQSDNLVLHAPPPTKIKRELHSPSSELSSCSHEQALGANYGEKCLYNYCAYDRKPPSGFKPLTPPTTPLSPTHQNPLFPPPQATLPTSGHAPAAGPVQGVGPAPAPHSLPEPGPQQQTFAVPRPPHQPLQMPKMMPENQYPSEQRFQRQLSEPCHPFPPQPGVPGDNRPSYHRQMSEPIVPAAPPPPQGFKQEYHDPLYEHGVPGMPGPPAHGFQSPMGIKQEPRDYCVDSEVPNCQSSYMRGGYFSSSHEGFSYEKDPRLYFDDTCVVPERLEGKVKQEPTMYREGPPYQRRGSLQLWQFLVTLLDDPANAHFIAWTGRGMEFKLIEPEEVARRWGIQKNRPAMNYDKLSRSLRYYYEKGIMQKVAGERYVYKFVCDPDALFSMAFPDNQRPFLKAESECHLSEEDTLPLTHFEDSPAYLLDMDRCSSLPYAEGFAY
Chain of HSF1 (Q00613 whole entry): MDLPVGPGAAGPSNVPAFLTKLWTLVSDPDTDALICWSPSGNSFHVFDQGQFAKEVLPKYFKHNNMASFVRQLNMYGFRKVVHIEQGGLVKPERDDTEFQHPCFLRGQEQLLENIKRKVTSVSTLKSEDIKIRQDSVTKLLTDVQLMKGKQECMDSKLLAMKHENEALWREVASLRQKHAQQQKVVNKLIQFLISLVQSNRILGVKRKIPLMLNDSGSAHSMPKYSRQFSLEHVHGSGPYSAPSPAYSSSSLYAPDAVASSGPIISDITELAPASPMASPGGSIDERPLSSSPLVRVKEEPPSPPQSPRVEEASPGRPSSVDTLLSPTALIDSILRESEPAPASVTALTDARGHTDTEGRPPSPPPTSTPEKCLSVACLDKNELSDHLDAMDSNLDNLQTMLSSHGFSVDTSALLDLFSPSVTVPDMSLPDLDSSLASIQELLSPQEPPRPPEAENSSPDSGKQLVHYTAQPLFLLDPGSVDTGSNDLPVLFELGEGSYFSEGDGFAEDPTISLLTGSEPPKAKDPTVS

Sequence: TATTCC
- binding signal (FEV): 1.61 fold enrichment (6-mer frequency, TF over GST control)
- binding signal (ETV5): 1.72 fold enrichment (6-mer frequency, TF over GST control)
- binding signal (HSF1): 2.11 fold enrichment (6-mer frequency, TF over GST control)
- binding signal (SPIC): 1.74 fold enrichment (6-mer frequency, TF over GST control)
- binding signal (ELF4): 1.62 fold enrichment (6-mer frequency, TF over GST control)
- binding signal (ELK4): 1.44 fold enrichment (6-mer frequency, TF over GST control)
- binding signal (ETV2): 1.68 fold enrichment (6-mer frequency, TF over GST control)
- binding signal (ELF3): 1.5 fold enrichment (6-mer frequency, TF over GST control)
- binding signal (CRX): 1.77 fold enrichment (6-mer frequency, TF over GST control)
